The record followed here is PubChem BioAssay (EPA / NIEHS).

Records with an inconclusive call do not appear. The source made the active and inactive calls. Rule for the calls, unless noted: active = hit-call score of the fitted dose curve at least 0.9, where 1 is the maximum; inactive = score below 0.9.

Assay [1] has as its target Paired box protein Pax-6 (Homo sapiens) (UniProt P26367). The assay can be described thus: ATG_Pax6_CIS: Attagene CIS-FACTORIAL HepG2 Assay for human Paired Box 6 (PAX6) (AID 2282956). As to conditions: HepG2 CIS-FACTORIAL PAX6 reporter transcription, RNA readout; actives raise or lower the signal. In outline:
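Fluorescent RT-PCR products separated by capillary electrophoresis report PAX6-linked promoter mRNA in HepG2 cells 24 h post-dose. Curves fitted bidirectionally, DMSO as negative control.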

Assay [2] can be described thus: ATG_PXRE_CIS: Attagene CIS-FACTORIAL HepG2 Assay for human Pregnane X Receptor Element (PXRE) (AID 2282957). The conditions noted are these: HepG2 Attagene CIS-FACTORIAL PXRE reporter, mRNA; actives raise or lower the signal. In outline:
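Reporter transcripts under endogenous PXR-responsive cis-regulation quantified from total RNA of transfected HepG2 cells 24 h post-dosing, via RT-PCR with fluorescent primer extension and capillary electrophoresis. Gain or loss of signal fitted against DMSO baseline.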

Assay [3] is described as follows: ATG_PPRE_CIS: Attagene CIS-FACTORIAL HepG2 Assay for human Peroxisome Proliferator-activated Response Element (PPRE) (AID 2282958). The conditions noted are these: HepG2 PPRE cis-element reporter, Attagene transcription factor profiling; actives raise or lower the signal. In outline: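 PPRE activity in HepG2: transient cis-reporter transfection, 24 h compound incubation, reporter mRNA by RT-PCR and CE fluorescence; gain/loss fitted against DMSO.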

Assay [4] is described as follows: ATG_RORE_CIS: Attagene CIS-FACTORIAL HepG2 Assay for human RAR-related Orphan Receptor Element (RORE) (AID 2282959). The conditions noted are these: HepG2 Attagene cis-factorial RORE reporter, mRNA; actives raise or lower the signal. In outline:
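A 24-hour exposure of transfected HepG2 hepatoma cells precedes RNA isolation and reporter RT-PCR. Labeled products are digested with HpaI and resolved by capillary electrophoresis, with gain or loss of signal scored relative to DMSO.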

Assay [5] is described as follows: ATG_Sox_CIS: Attagene CIS-FACTORIAL HepG2 Assay for human SRY-box transcription factor (SOX) (AID 2282960). As to conditions: HepG2 Attagene cis-factorial SOX reporter, mRNA; actives raise or lower the signal. The method, boiled down:
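HepG2, cis reporter units, 24 h exposure. Reporter mRNA: RT-PCR → FAM labelling → HpaI → CE fluorescence. Bidirectional fit vs DMSO.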

Assay [6] concerns the target Transcription factor Sp1 (Homo sapiens) (UniProt P08047). The assay can be described thus: ATG_Sp1_CIS: Attagene CIS-FACTORIAL HepG2 Assay for human Specificity Protein 1 (Sp1) (AID 2282961). As to conditions: HepG2 Sp1 cis-reporter transcription, actives raise or lower the signal. The method, boiled down:
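Liver-derived HepG2 cells, cis-element reporter library, 24 h treatment; RNA isolated, cDNA amplified with reporter-specific primers, FAM-labeled fragments sized on capillary analyzer. DMSO baseline, bidirectional curve fit.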

A short description of assay [7]: ATG_SREBP_CIS: Attagene CIS-FACTORIAL HepG2 Assay for human Sterol Regulatory Element Binding (SREBP) (AID 2282962). The conditions noted are these: HepG2 Attagene cis-factorial SREBP reporter, mRNA; actives raise or lower the signal. In outline: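 Endogenous factor activity is measured in HepG2 through multiplexed reporter units under cis-element control. Following a 24 h incubation, reporter transcripts are reverse-transcribed, PCR-amplified and sized by capillary electrophoresis; activity is fitted in both directions relative to DMSO.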

The target in assay [8] is Signal transducer and activator of transcription 3 (Homo sapiens) (UniProt P40763). The assay can be described thus: ATG_STAT3_CIS: Attagene CIS-FACTORIAL HepG2 Assay for human Signal Transducer and Activator of Transcription 3 (STAT3) (AID 2282963). As to conditions: HepG2, Attagene cis-factorial STAT3 reporter transcription; actives raise or lower the signal. The method, boiled down: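 Fluorescence intensity of 6-FAM-labelled reporter fragments, separated by capillary electrophoresis after RT-PCR, gave the signal. Cells were HepG2 transfected with cis-element reporter units and treated 24 h; fitting was bidirectional relative to DMSO.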

A short description of assay [9]: ATG_TA_CIS: Attagene CIS-FACTORIAL HepG2 Assay for human TA Basal Promoter (AID 2282964). As to conditions: HepG2 Attagene CIS-factorial TA basal promoter reporter; actives raise or lower the signal. The method, boiled down:
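Background internal-marker endpoint from a 52-component HepG2 cis-reporter panel. Cells treated 24 h; reporter transcripts quantified via RT-PCR and CE fluorescence against DMSO baseline.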

A short description of assay [10]: ATG_TCF_b_cat_CIS: Attagene CIS-FACTORIAL HepG2 Assay for human T-Cell-Factor with beta-catenin (TCF/b-cat) (AID 2282965). The conditions noted are these: HepG2 TCF/beta-catenin cis-reporter transcription, actives raise or lower the signal. In outline:
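Cells of the HepG2 line carry transiently transfected reporter units whose promoters respond to endogenous factors. Twenty-four hours post-dosing, reporter mRNA induction is measured by fluorescent RT-PCR and capillary electrophoresis, with DMSO as baseline.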

Assay [11] can be described thus: ATG_TAL_CIS: Attagene CIS-FACTORIAL HepG2 Assay for human TAL Basal Promoter (AID 2282966).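 Note: background control endpoint measuring basal TAL promoter reporter mRNA not a specific factor.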 As to conditions: HepG2 Attagene cis-factorial TAL promoter reporter; actives raise or lower the signal. In outline:
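Background-control endpoint: basal TAL promoter reporter transcripts in transiently transfected HepG2, measured 24 h after dosing. Read-out by RT-PCR with fluorescent primer extension and capillary electrophoresis; gain or loss of signal fitted relative to DMSO.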

The nature of assay [12]: ATG_TGFb_CIS: Attagene CIS-FACTORIAL HepG2 Assay for human Transforming Growth Factor (TGF) (AID 2282967). As to conditions: HepG2 Attagene CIS TGFb reporter, mRNA transcription; actives raise or lower the signal. In outline:
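Liver HepG2 line, cis-factorial reporter panel, 24 h dosing. Quantitation: RT-PCR products labeled with 6-FAM, cut with HpaI, resolved by capillary electrophoresis; DMSO-referenced bidirectional analysis.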

A short description of assay [13]: ATG_VDRE_CIS: Attagene CIS-FACTORIAL HepG2 Assay for human Vitamin D Receptor Element (VDRE) (AID 2282968). As to conditions: HepG2 VDRE cis-reporter transcription, actives raise or lower the signal. In outline: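 Compounds were applied for 24 h to HepG2 cells transfected with promoter-regulated reporter units. Total RNA was reverse-transcribed, and reporter amplicons were fluorescently labelled and sized by capillary electrophoresis.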

Assay [14] concerns the target Nuclear receptor subfamily 1 group I member 3 (Homo sapiens) (UniProt Q14994). The assay can be described thus: ATG_CAR_TRANS: Attagene TRANS-FACTORIAL HepG2 Assay for human Constitutive Androstane Receptor (CAR) (AID 2282969; active = hit-call score of the fitted dose curve at least 0.9, where 1 is the maximum;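 note: activators raise reporter mRNA above DMSO so AC50 marks induction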). The conditions noted are these: HepG2 Attagene TRANS-FACTORIAL CAR reporter. The method, boiled down:
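Transiently transfected HepG2, multiplex TRANS reporters (CAR-Gal4 chimera driving GAL4-UAS reporter). 24 h dosing. Readout: reporter transcript by RT-PCR + capillary electrophoresis, fluorescence intensity; positive direction vs DMSO.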

The target of assay [15] is X-box-binding protein 1 (Homo sapiens) (UniProt P17861). Nature of the assay: ATG_Xbp1_CIS: Attagene CIS-FACTORIAL HepG2 Assay for human X-box Binding Protein 1 (XBP1) (AID 2282972). The conditions noted are these: HepG2 XBP1 cis-element reporter, Attagene multiplex; actives raise or lower the signal. The method, boiled down: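 Multiplexed cis-reporter readout in transfected HepG2 liver cells. Exposure lasted 24 hours. Activity in either direction was fitted against DMSO as negative control and baseline.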

Assay [16] in a line: ATG_M_19_TRANS: Attagene TRANS-FACTORIAL HepG2 Assay for M19 Transcription Factor (Internal Marker) (AID 2282974; active = hit-call score of the fitted dose curve at least 0.9, where 1 is the maximum). As to conditions: HepG2 Attagene TRANS-FACTORIAL M19 internal marker reporter. The method, boiled down: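 Transfected HepG2 (GAL4-UAS MRTUs), 24 h compound, TriZol RNA, DNase-treated RT, reporter PCR, FAM label, HpaI digest, CE fluorescence; gain vs DMSO.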
The target of assay [17] is Estrogen receptor (Homo sapiens) (UniProt P03372). Nature of the assay: ATG_ERa_TRANS: Attagene TRANS-FACTORIAL HepG2 Assay for human Estrogen Receptor alpha (ERa) (AID 2282970; active = hit-call score of the fitted dose curve at least 0.9, where 1 is the maximum). The conditions noted are these: HepG2 Attagene TRANS ERa GAL4 reporter, mRNA. In outline: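 Reporter transcripts were measured 24 h after dosing by RT-PCR with fluorescent primer extension and capillary electrophoresis. The system is transiently transfected HepG2 expressing exogenous NR-Gal4 chimeras driving GAL4-UAS reporters; DMSO is the baseline.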

Assay [18] addresses Steroid hormone receptor ERR1 (Homo sapiens) (UniProt P11474). Nature of the assay: ATG_ERRa_TRANS: Attagene TRANS-FACTORIAL HepG2 Assay for human Estrogen-Related Receptor alpha (ERRa) (AID 2282971; active = hit-call score of the fitted dose curve at least 0.9, where 1 is the maximum). As to conditions: HepG2 Attagene TRANS reporter, ERRa transactivation. In outline: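 Reporter transcripts from ERRa-Gal4 chimera activity measured in transiently transfected human HepG2 cells 24 hours after dosing, using RT-PCR with 6-FAM primer extension, HpaI digestion and capillary electrophoresis; DMSO is baseline.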

The target in assay [19] is Estrogen-related receptor gamma (Homo sapiens) (UniProt P62508). Nature of the assay: ATG_ERRg_TRANS: Attagene TRANS-FACTORIAL HepG2 Assay for human Estrogen-Related Receptor gamma (ERRg) (AID 2282977; active = hit-call score of the fitted dose curve at least 0.9, where 1 is the maximum;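 note: hits increase reporter signal over DMSO so potencies reflect activators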). As to conditions: HepG2 Attagene TRANS reporter, ERRg transactivation. In outline: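 Exogenous NR-Gal4 chimera activity measured as reporter transcript induction after 24 h in transiently transfected HepG2 cells. RNA reverse-transcribed, PCR-amplified, 6-FAM-labelled and resolved by capillary electrophoresis; increase over DMSO baseline.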

A short description of assay [20]: ATG_GAL4_TRANS: Attagene TRANS-FACTORIAL HepG2 Assay for GAL4 (Internal Marker) (AID 2282976; active = hit-call score of the fitted dose curve at least 0.9, where 1 is the maximum). As to conditions: HepG2 Attagene TRANS GAL4 internal marker reporter. The method, boiled down: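 In transfected human HepG2 liver cells dosed 24 h, GAL4 reporter mRNA serves as a baseline marker. Detection by RT-PCR with fluorescent capillary electrophoresis, activity fitted upward relative to DMSO.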

Sequence of Signal transducer and activator of transcription 3 (Homo sapiens) (P40763 whole entry, looked up, the tested form may be a part): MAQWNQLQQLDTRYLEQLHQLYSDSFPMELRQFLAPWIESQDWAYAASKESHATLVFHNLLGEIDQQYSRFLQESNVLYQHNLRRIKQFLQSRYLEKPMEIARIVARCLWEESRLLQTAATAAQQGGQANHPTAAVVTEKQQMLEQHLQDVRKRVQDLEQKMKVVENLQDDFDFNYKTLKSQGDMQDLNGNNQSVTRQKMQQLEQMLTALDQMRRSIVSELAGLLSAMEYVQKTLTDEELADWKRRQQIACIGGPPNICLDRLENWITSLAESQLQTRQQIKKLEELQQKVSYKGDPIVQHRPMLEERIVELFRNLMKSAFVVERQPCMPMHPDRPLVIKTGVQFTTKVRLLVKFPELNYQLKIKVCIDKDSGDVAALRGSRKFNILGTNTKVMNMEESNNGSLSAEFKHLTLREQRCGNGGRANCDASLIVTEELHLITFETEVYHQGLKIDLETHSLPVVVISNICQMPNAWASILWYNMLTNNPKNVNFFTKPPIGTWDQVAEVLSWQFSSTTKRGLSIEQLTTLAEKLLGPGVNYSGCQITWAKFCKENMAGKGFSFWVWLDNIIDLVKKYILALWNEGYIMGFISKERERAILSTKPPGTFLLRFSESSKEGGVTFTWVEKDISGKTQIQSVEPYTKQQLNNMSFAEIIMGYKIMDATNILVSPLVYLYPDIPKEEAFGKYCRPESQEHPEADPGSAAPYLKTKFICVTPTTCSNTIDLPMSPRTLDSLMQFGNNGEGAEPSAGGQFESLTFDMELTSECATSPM
Sequence of Transcription factor Sp1 (Homo sapiens) (P08047 whole entry, looked up, the tested form may be a part): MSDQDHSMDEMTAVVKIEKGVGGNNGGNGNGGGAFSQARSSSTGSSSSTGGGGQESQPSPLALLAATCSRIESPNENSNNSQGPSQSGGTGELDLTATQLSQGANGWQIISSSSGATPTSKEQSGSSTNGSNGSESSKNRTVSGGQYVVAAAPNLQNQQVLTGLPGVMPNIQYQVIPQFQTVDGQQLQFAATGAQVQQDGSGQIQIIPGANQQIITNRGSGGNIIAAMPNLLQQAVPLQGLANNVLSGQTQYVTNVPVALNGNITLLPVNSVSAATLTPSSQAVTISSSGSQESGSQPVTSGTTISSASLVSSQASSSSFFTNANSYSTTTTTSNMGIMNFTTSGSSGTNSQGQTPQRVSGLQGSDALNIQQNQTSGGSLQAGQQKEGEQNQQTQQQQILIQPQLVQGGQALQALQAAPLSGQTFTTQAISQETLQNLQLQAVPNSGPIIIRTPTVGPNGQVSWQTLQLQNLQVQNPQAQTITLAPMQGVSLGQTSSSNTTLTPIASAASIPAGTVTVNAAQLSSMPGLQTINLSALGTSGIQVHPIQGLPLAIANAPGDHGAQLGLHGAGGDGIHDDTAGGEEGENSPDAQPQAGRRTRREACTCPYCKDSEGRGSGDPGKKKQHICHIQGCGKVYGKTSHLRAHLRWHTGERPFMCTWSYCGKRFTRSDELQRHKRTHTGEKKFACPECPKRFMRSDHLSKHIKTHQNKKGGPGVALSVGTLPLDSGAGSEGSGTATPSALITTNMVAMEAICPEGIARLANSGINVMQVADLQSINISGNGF
Sequence of Paired box protein Pax-6 (Homo sapiens) (P26367 whole entry, looked up): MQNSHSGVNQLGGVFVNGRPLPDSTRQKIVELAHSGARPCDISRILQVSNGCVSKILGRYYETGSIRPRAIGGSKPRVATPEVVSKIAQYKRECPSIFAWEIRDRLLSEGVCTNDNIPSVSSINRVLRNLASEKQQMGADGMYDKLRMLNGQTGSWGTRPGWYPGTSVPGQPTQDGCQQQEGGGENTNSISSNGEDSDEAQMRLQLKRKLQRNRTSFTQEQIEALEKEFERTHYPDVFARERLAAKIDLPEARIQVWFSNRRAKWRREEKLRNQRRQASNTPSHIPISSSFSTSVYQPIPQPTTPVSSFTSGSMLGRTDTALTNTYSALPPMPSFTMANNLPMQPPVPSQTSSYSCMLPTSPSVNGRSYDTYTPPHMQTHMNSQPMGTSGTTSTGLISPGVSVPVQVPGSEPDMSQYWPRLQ
Sequence of Nuclear receptor subfamily 1 group I member 3 (Homo sapiens) (Q14994 whole entry, looked up, the tested form may be a part): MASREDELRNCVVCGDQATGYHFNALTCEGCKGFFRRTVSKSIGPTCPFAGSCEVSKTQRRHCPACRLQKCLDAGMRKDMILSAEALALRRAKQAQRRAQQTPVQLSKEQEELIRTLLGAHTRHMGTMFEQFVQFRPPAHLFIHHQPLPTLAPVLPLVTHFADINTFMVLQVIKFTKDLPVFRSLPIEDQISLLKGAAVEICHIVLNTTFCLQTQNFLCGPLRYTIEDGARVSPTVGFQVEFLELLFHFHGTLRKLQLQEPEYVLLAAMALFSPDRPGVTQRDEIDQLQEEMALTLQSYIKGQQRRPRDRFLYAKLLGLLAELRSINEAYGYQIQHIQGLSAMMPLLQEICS
Sequence of X-box-binding protein 1 (Homo sapiens) (P17861 whole entry, looked up): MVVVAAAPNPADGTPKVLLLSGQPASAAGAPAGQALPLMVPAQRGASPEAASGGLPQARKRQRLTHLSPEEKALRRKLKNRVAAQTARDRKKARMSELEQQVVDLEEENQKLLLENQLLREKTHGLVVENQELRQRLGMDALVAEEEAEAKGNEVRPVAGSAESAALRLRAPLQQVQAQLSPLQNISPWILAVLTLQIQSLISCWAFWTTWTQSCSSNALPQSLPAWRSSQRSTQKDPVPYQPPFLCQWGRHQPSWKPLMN
Sequence of Estrogen-related receptor gamma (Homo sapiens) (P62508 whole entry, looked up, the tested form may be a part): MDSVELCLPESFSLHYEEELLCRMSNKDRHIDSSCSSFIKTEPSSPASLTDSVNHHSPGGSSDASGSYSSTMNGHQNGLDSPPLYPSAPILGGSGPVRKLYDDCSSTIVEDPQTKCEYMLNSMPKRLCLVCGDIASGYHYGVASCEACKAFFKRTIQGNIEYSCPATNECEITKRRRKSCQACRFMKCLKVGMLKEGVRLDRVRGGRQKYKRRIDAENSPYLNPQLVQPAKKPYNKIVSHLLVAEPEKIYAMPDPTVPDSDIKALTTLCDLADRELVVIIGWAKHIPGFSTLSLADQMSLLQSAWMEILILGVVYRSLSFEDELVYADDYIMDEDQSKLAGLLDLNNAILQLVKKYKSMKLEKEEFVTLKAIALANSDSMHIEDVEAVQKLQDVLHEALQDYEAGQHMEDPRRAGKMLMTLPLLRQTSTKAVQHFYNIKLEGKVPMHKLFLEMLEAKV
Sequence of Estrogen receptor (Homo sapiens) (P03372 whole entry, looked up, the tested form may be a part): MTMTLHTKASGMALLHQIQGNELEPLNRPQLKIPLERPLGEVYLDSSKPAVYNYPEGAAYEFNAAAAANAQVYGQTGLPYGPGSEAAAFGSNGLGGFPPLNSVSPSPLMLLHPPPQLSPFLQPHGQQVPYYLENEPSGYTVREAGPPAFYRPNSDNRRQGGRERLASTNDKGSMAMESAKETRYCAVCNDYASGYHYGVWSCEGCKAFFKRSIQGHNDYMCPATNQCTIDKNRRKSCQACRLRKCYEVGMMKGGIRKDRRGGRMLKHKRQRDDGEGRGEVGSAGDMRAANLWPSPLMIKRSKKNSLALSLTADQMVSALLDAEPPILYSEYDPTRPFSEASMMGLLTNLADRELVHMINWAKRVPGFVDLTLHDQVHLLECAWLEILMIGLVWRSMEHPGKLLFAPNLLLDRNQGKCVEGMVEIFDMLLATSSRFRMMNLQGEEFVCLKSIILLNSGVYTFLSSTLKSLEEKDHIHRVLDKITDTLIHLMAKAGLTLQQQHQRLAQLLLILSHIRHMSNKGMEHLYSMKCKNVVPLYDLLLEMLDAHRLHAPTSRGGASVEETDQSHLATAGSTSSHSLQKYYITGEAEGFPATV
Sequence of Steroid hormone receptor ERR1 (Homo sapiens) (P11474 whole entry, looked up, the tested form may be a part): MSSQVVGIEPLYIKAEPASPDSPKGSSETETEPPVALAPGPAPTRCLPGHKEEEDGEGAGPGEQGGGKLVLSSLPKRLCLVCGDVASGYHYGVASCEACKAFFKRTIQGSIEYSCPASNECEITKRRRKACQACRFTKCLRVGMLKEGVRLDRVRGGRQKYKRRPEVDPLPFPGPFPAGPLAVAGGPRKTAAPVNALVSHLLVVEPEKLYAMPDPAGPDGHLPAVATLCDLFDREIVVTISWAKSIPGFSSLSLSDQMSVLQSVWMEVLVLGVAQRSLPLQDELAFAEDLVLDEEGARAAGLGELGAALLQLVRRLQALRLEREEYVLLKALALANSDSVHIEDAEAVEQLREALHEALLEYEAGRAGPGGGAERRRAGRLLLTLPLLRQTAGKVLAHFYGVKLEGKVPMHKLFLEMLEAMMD

As for `OCCOCCO`, the call in assay [1], in assay [2], in assay [3], in assay [4], in assay [5] and in assay [6] was inactive. The compound was called inactive in [7], in assay [8], in [9], in assay [10], in assay [11] and in assay [12]. Moreover, the result in assay [13], in assay [14], in assay [15] and in [16] was inactive.

For orientation: AC50 means the midpoint of the concentration-response curve, whichever way the signal moves. Consider `Nc1ccc(N=Nc2ccccc2)cc1`, for which the concentration at half-maximal activity (AC50) was 47.4 µM (active) in [1]; 57.7 µM (active) in assay [2]; 77.9 µM (active) in assay [3]; 40.7 µM (active) in assay [4]; 52.2 µM (active) in [9]; 27.4 µM (active) in [10]. The AC50 in assay [11] is 100 µM (active); in [13] it was 54 µM (active); in [17] it was 33 µM (active); in assay [15], 73.9 µM (active). The call in assay [5], in assay [6], in [7], in [8], in [12] and in assay [18] was inactive. For the same compound, the call in assay [16] and in assay [19] was inactive.

As for `O=C1CCCO1`, the compound was called inactive in assay [1], in assay [2], in [3], in assay [4], in [5] and in assay [6]. Also, the compound was classed as inactive in [7], in assay [8], in [9], in assay [10], in [11] and in [12]. Moreover, the compound was called inactive in assay [13], in assay [14], in assay [15], in [20] and in assay [19].

For `CCOC(=O)[C@]1(c2ccccc2)Oc2ccccc2[C@@H]1N`, the AC50 in assay [1] was 37.6 µM (active); in assay [2], 9.53 µM (active); in assay [3], 13.8 µM (active); in assay [4] it was 33 µM (active); in assay [5] it was 50.3 µM (active); in assay [6], 49.6 µM (active). For the same compound, the AC50 in [7] was 12.3 µM (active); in [9], 33 µM (active); in assay [11] it was 61.8 µM (active); in [12], 15.6 µM (active); in [13], 15.8 µM (active); in assay [15], 41.9 µM (active). Moreover, the result in assay [8], in assay [10], in [14] and in assay [16] was inactive.
